Screening data as filed in PubChem.
pPAFAH inh: pPAFAH (human) enzyme inhibition; Q13093; recombinant pPAFAH, FP-rhodamine probe fluorescence polarization; inhibition, % at 3.39 µM; 330,000 compounds, 1.5% hits; AID 463082;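 active means inhibition above the mean inhibition across the screen plus 3 SD, cut at about 25% in these data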;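 further: inhibitors block binding of the rhodamine activity-based probe so polarization drops; 0% = enzyme with DMSO and 100% = wells lacking pPAFAH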
PAFAH1B3 inh: PAFAH1B3 (human) inhibition; Q15102; 340,000 compounds, 0.28% hits; inhibition, % at 3.39 µM; recombinant PAFAH1B3, FP-rhodamine probe, fluorescence polarization;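 active means inhibition above the screen-wide average of all tested compounds plus 3 SD, cut at about 25% in these data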;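 further: 0% = enzyme with DMSO only and 100% = wells lacking PAFAH1B3 protein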
Target sequence (Q15102 whole entry, looked up): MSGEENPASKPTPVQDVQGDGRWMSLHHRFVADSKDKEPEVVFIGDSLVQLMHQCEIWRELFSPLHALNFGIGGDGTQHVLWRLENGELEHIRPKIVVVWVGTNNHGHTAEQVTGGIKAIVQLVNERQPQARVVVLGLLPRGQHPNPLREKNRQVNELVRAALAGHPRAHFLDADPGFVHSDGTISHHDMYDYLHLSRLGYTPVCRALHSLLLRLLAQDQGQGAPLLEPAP
PME-1 inh: blocks human protein phosphatase methylesterase 1; 320,000 compounds, 0.53% hits; recombinant PME-1, FP-Rh probe fluorescence polarization; inhibition, % at 5.9 µM;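 active means inhibition above the campaign mean of all compounds plus 3 SD, cut at about 26% in these data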;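 further: competitive labeling of PME-1 active site by serine hydrolase directed probe; 0% = PME-1 with DMSO and 100% = wells lacking PME-1 enzyme; inhibitors block probe labeling so polarization falls and inhibition rises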
Fam108B counter: counter-screen for RBBP9 inhibitors: inhibitors of mouse Fam108B; recombinant Fam108B, FP-Rh probe fluorescence polarization; inhibition, % at 9.51 µM; 300,000 compounds, 0.33% hits; AID 1947;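 active means inhibition above the screen mean inhibition plus 3 SD, computed separately per campaign, cut at about 18% in these data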;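 further: inhibitors lower polarization as less probe binds the enzyme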
PAFAH2 inh: PAFAH2 (human) inhibition; Q99487; recombinant PAFAH2, FP-rhodamine activity probe, fluorescence polarization; inhibition, % at 3.39 µM; 340,000 compounds, 0.99% hits;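 active means inhibition above the mean over all tested compounds plus 3 SD, cut at about 30% in these data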;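 further: inhibitors block probe labeling of enzyme so polarization drops; 0% = enzyme with DMSO and 100% = wells lacking PAFAH2 protein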
PAFAH1B2 FP inh: inhibitors of human PAFAH1B2. recombinant PAFAH1B2, FP-rhodamine activity probe, fluorescence polarization. P68402. 340,000 compounds, 1.2% hits. inhibition, % at 3.39 µM;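 active means inhibition above the mean of all tested compounds plus 3 SD, cut at about 24% in these data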;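 further: 0% = enzyme with DMSO and 100% = wells lacking PAFAH1B2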
Target sequence (P68402 whole entry, looked up): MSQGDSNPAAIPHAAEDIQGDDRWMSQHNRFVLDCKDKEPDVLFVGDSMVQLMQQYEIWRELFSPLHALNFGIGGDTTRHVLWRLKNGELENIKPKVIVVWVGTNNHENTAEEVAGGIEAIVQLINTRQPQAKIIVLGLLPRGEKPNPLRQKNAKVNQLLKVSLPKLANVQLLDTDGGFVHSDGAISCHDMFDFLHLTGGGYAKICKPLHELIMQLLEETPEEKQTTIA
pPAFAH FP conf: confirmation of human plasma PAF acetylhydrolase (pPAFAH) inhibitors; inhibition, % at 3.39 µM; shares compounds with pPAFAH inh; recombinant pPAFAH, FP-Rh probe fluorescence polarization; 2,300 compounds, 72% hits;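 active means mean inhibition of the triplicate above the hit cutoff set for the earlier primary screen, cut at about 25% in these data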;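 further: 0% = enzyme with DMSO and 100% = wells lacking pPAFAH enzyme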
* marks the source's active call; other numbers are inactive results; nt = not tested or not shown. An excerpt weighted towards active compounds, which were near 2.8% of everything screened.

SMILES	pPAFAH inh	PAFAH1B3 inh	PME-1 inh	Fam108B counter	PAFAH2 inh	PAFAH1B2 FP inh	pPAFAH FP conf
CCOc1ccc2nc(NC(=O)Cn3c(C)csc3=O)sc2c1	nt	8	nt	nt	6	-4	nt
[S-]c1nnc(-c2ccc(Br)cc2)n1-c1ccccc1.[Zn+2]	3	-2	1	-6	2	3	nt
COc1ccc(/C=C(/NC(=O)c2ccc(C)cc2)C(=O)N2CCCC2)cc1OC	0	-3	1	1	-8	-1	nt
Cc1cc(NC(=O)c2ccc(NC(=O)C(C)C)cc2)no1	41*	3	9	-1	4	4	4
CC(=O)NC(c1cccs1)c1cc([N+](=O)[O-])c2cccnc2c1O (configuration not stated)	49*	4	34*	-1	3	5	46*
COc1ccccc1NS(=O)(=O)c1cccc(C(=O)NCC2(N(C)C)CCCCC2)c1	-1	2	1	2	1	5	nt
O=C(O)c1cccc(-n2cccc2/C=C\[N+](=O)[O-])c1	15	-2	-7	5	-3	1	nt
O=C(O)c1ccc(N/N=C/c2ccc(-c3cccc(Cl)c3)o2)cc1	65*	18	24	17	16	5	47*
Cc1cc(NC(=S)Nc2ccc(C)c(Cl)c2)n[nH]1	0	10	15	1	-4	2	nt
COc1cccc(CN2C(=NC(=O)C3CC3)SC3CS(=O)(=O)CC32)c1 (configuration not stated)	0	-2	-10	1	-3	0	nt
O=C(OCC1OC(n2ccc(=O)[nH]c2=O)C2OC12)c1ccccc1 (configuration not stated)	nt	1	nt	nt	-1	5	nt
CCSc1ccc2c(c1)N(CCCN1CCN(C)CC1)c1ccccc1S2	37*	15	1	-1	21	0	42*
Cc1cc(C)n(-c2ccc(C(=O)OCC(=O)Nc3cc(Cl)ccc3[N+](=O)[O-])cc2)n1	4	4	1	5	3	1	nt
CCNc1cc(O)ccc1C	75*	15	31*	nt	26	14	12
Cc1cccc(N2CCN(C(=O)c3ccc4nc(N5CCCCC5)sc4c3)CC2)c1C	40*	-3	1	0	-2	0	9
Cc1ccc(OCCC(=O)Nc2cc(S(=O)(=O)N3CCOCC3)ccc2N2CCCC2)cc1	nt	3	nt	nt	11	2	nt
CC(C)=CCc1cc2c(=O)c3c(O)c4c(cc3oc2c(O)c1O)OC(C)C4(C)C (configuration not stated)	67*	nt	30*	-2	nt	nt	86*
COc1cccc(/C=C2\CC(C)Cc3c2nc2ccccc2c3C(=O)O)c1OC (configuration not stated)	1	1	-7	0	-7	-6	nt
CCOc1ccc(S(=O)(=O)N2CCOCC2)cc1NC(=O)CSCC(=O)Nc1ccc(OC)cc1	nt	6	nt	nt	4	-2	nt
COc1ccc(S(=O)(=O)Nc2c(C(=O)O)[nH]c3ccccc23)c(OC)c1	51*	9	4	1	6	12	5
Cc1cc(OCCN2CCOCC2)ccc1Cl	6	8	1	0	17	2	nt
Cn1ccnc1C1CCCCN1C(=O)c1cc(COc2ccc(F)cc2Cl)on1 (configuration not stated)	6	nt	-2	0	nt	nt	nt
COc1ccc(/C=N/NC(=O)c2cc3c(ccc4ccccc43)o2)cc1OC	nt	4	nt	nt	-4	6	nt
CCCC(=O)NC(c1cccs1)c1cc([N+](=O)[O-])c2cccnc2c1O (configuration not stated)	68*	11	10	4	14	2	73*
CCOC(=O)c1c(-c2ccccc2)csc1NC(=O)/C(C#N)=C/c1ccc(O)c(OC)c1	40*	21	12	5	14	8	22
SMILES	pPAFAH inh	PAFAH1B3 inh	PME-1 inh	Fam108B counter	PAFAH2 inh	PAFAH1B2 FP inh	pPAFAH FP conf
O=C1C=CC2(O[C@H](c3ccccc3)[C@@H](c3ccccc3)O2)[C@H](Sc2ccccc2O)C1	nt	1	nt	nt	6	-1	nt
O=C(COc1ccc(S(=O)(=O)NC2CCCC2)cc1)N1CCCCC1	7	-7	3	2	2	2	nt
Cc1ccccc1N/N=C/c1sc(=O)n(Cc2cccc(C(=O)O)c2)c1Cl	35*	10	16	15	10	9	25*
Cc1cc(NCCO)nc(N2CCOCC2)n1	0	1	3	2	-2	4	nt
CC1(C)Cc2c(sc3[nH]c(=S)n(Cc4ccco4)c(=O)c23)CO1	3	14	-4	-2	19	6	nt
CC(C)(C)c1ccc(Oc2cccc(C3CC(=O)C(C4NCCc5ccccc54)C(=O)C3n3cncn3)c2)cc1 (configuration not stated)	41*	9	-4	4	8	1	9
CCN(c1ccccc1)S(=O)(=O)c1ccc2c(c1)OCCO2	2	12	nt	nt	15	18	nt
CCOCCCNC(=O)c1ccc(N2CC3CC(C2)c2cccc(=O)n2C3)c(NC(=O)Nc2cccc(OC)c2)c1 (configuration not stated)	66*	4	8	-5	16	-1	66*
O=C(C[C@H]1C/C=C\CC[C@H](Cc2ccc(F)cc2)C(=O)O[C@H](c2ccccc2)CNC1=O)N[C@H](CO)Cc1ccccc1	55*	13	nt	nt	6	4	-3
CCN(CC)C(=O)c1ccc(-c2nnc(Nc3ccc(C(=O)N(C)C)cc3)c3ccccc23)cc1	-2	8	-2	-6	1	0	nt
Cc1cc(C)n(-c2ccc(C(=O)OCC(=O)c3ccc(Br)s3)cc2)n1	36*	4	-3	-5	50*	2	27*
COc1ccc(S(=O)(=O)c2c(N)n(Cc3ccco3)c3nc4ccccc4nc23)cc1	36*	7	-10	4	19	-2	9
O=C1c2ccccc2[C@@H]2C[C@@H](O)[C@H](Nc3ccccc3-c3ccccc3)CCN12	4	2	nt	nt	-1	6	nt
CCCCN1Cc2c(nc3cc(-c4ccco4)[nH]n3c2=O)C1=O	63*	12	-13	11	32*	12	5
OCCN1CCN(CCCN2c3ccccc3Sc3ccc(C(F)(F)F)cc32)CC1	40*	13	5	2	-3	6	38*
COc1cc([N+](=O)[O-])cc(/C=N/NC(=O)C(C)Nc2cccc3ccccc23)c1O (configuration not stated)	40*	14	4	8	2	8	59*
CC(OC(=O)c1ccccn1)C(=O)Nc1ccc2c(c1)OCCO2 (configuration not stated)	48*	2	3	nt	-4	0	4
CC(C)C(=O)Nc1ccc(C(=O)Nc2ccc(S(=O)(=O)N3CCOCC3)cc2)cc1	1	-2	1	-4	-6	-3	nt
O=S(=O)(Nc1cccc(-n2cnnn2)c1)c1ccc(F)cc1	nt	3	nt	nt	2	1	nt
O=C1CC(=O)N(Cc2ccco2)C(=S)N1	41*	-10	-52	-5	11	0	13
